In article PMC4336329 (PLoS ONE, 2015):
The campaign covered roughly 310,000 compounds. About 14,000 (4.5%) showed an effect of 50% or more. The effect is printed as a negative number. Many of the other results were omitted from the sample, so strong results are more common in it than they were.

What follows are compounds tested against human ether-à-go-go-related gene (hERG) potassium channel (human, UniProt Q12809) (assay: primary screen, population patch clamp on CHO cells stably expressing hERG; higher = less effect of the substance).
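Also: peak tail current of the secondary pulse compared with the same well before compound.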

Chain of human ether-à-go-go-related gene (hERG) potassium channel (Q12809 whole entry, looked up): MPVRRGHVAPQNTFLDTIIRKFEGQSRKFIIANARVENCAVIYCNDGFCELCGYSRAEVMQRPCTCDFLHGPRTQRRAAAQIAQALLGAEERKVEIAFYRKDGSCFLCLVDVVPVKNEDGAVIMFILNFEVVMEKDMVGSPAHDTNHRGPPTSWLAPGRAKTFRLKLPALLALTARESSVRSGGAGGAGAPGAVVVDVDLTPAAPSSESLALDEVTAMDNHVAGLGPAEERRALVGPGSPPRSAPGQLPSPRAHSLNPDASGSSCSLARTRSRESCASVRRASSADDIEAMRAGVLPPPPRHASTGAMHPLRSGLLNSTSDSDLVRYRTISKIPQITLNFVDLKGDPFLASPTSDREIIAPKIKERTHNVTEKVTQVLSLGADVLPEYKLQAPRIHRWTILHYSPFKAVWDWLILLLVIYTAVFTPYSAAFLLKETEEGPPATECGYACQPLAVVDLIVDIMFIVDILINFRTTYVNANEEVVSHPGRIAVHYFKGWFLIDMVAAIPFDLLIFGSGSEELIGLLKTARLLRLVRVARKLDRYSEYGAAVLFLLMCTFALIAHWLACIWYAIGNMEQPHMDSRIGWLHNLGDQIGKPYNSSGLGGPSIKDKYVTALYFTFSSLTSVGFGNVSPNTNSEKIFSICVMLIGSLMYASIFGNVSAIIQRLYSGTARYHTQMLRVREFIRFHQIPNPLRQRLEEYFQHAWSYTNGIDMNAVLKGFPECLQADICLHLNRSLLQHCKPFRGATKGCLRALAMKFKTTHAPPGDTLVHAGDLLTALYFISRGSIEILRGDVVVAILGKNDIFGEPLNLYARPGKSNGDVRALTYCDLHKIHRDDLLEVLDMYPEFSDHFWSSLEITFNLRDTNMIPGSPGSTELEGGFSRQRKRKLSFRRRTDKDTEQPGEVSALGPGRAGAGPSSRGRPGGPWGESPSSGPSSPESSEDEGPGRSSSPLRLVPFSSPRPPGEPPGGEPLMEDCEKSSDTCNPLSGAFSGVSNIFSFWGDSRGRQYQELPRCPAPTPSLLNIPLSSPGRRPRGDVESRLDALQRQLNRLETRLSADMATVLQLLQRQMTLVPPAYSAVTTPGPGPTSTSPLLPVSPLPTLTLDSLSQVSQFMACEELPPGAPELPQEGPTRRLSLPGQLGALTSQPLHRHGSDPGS

SMILES | hERG current change (%, negative = inhibition) at 10uM [%]
CO/N=C(\C(=O)N[C@@H]1C(=O)N2C(C(=O)[O-])=C(COC(N)=O)CS[C@H]12)c1ccco1.[Na+] | 18.9
CN(C)c1nc2c(N)ncnc2n1[C@H]1O[C@@H](CO)[C@H](O)[C@@H]1O | 7.28
COC(=O)c1coc(-c2ccc(OC)cc2)c1C(=O)OC | 13.8
Cc1c(Br)c([N+](=O)[O-])nn1CC(=O)NCc1ccccc1 | -2.99
CCn1c(CSc2nc3ccccc3s2)nnc1SCC(=O)c1ccc(Cl)cc1 | 6.76
COc1ccc(NC(=O)CSc2nnc(CNc3ccc(C)cc3)n2C)cc1 | 25.2
CCc1ccccc1SCc1noc(C(=O)NCC2CCCO2)c1C(=O)O (stereo not shown) | 2.36
CC(C)(C)N1CC(C(=O)Nc2ccc(C#N)cc2)CC1=O (stereo not shown) | 11.6
Cc1ccccc1C(=O)NC1CCN(Cc2ccccc2)CC1 | -29.1
CN(C)CCCNCCNC(=O)/C=N\O.Cl | -65.4
CC1(C)CC(=O)C=C(Nc2cc(-c3ccccc3)[nH]n2)C1 | -11.2
CC(=O)c1ccc(OCC(O)CN2CCN(Cc3ccc4c(c3)OCO4)CC2)cc1.Cl (stereo not shown) | -49.8
NC(=O)c1ccc(Oc2ccc(C(N)=O)cc2)cc1 | 17.5
COc1ccc2oc(C(=O)c3ccccc3)c(NC(=O)CN3CCN(C)CC3)c2c1 | -59.8
COCc1cc(CN2CCN(CCc3ccccc3)C(CCO)C2)ccc1OC (stereo not shown) | -56.9
CCc1ccc(NC(=O)CSc2nc(=O)n(CCCN(C)C)c3c2CCC3)cc1 | -42.3
CCCCCCn1c(CN2CCN(C)CC2)nc2c1c(=O)n(C)c(=O)n2C | -80.9
CCCCN(C)C(=S)Nc1ccc2nc(N3CCN(CC)CC3)cc(C)c2c1 | -78.9
CCC(=O)N1CCc2cc(S(=O)(=O)CCC(=O)NCc3cccc(OC)c3)ccc21 | 13.8
O=C(C1Cc2ccccc2CN1S(=O)(=O)c1ccc(F)cc1)N1CCCCC1 (stereo not shown) | -13.2
Cc1ccc(CSCCNC(=O)CN(c2ccccc2)S(C)(=O)=O)cc1 | 1.75

SMILES | hERG current change (%, negative = inhibition) at 10uM [%]
Cc1ccccc1-n1nc(C)c2c1N=C1C(Cl)=CC(Cl)=CN1C2c1ccc(C(=O)O)cc1 (stereo not shown) | 11.9
Cc1cccn2c(=O)nc(SCC(=O)NCc3ccc4c(c3)OCO4)nc12 | -27.1
O=C(O)C1CCCN(S(=O)(=O)c2ccc(F)cc2)C1 (stereo not shown) | 20.4
NNC(=O)c1sccc1OCc1ccc(Cl)cc1 | 2.41
Cc1ccc(C(=O)Nc2c(C)cc(-c3ccc(Cl)cc3)oc2=O)cc1 | -6.18
O=C(C(=O)N1CCN(Cc2ccc3c(c2)OCO3)CC1)c1c[nH]c2ccccc12 | -11.6
O=C(NCCc1ccccc1)c1cccc(Br)c1 | 2.53
O=C(CSc1ccccc1)N1CCCC(N2CCN(c3ccccc3)CC2)C1 (stereo not shown) | -33.7
O=[N+]([O-])c1cc(/C=N/O)ccc1Oc1ccccc1Cl | -16
Cn1c(=O)n(C)c2cc(N3CCCCC3)c(NC(=O)c3cccc(Cl)c3)cc21 | 14.8
COCOc1ccc(C=O)c(O)c1 | 7.21
CCCCCCCn1c(=O)c(C(=O)OC)c(N)c2ccccc21 | -9
O=C(c1cccn2c(=O)c3ccc(Cl)cc3nc12)N1CCC2(CC1)OCCO2 | -11.2
COc1ccc2c(c1)c(=O)oc1cc(O)ccc12 | 3.99
CCOc1ccccc1NC(=O)Cc1cccs1 | 3.18
Brc1ccc(-c2cn3c(n2)CCc2ccc4cccnc4c2-3)cc1 | 12.5
CC(C)CN1CCN(Cc2c(F)cccc2Cl)CC1CCO (stereo not shown) | -10.4
CC1(C)CC(=O)C=C(NCCO)C1 | -0.4
Cc1cc(=O)oc2c3c(cc(OCC(=O)NCC(=O)O)c12)OC(C)(C)CC3 | 19
CCCCc1ccc(NC(=O)CSc2nc(=O)n(CCN(CC)CC)c3c2CCC3)cc1 | -65.8
O=C(c1ccc2c3c(cccc13)CC2)C1CCCN(Cc2ncc[nH]2)C1 (stereo not shown) | -55.7

SMILES | hERG current change (%, negative = inhibition) at 10uM [%]
COc1ccc(CCN2CC(C(=O)N(C)Cc3ccccc3OC)CCC2=O)cc1 (stereo not shown) | -29.4
Cc1cc(C(=O)N2CCN(c3ccc(C(F)(F)F)cn3)CC2)c(C)o1 | -21.4
O=C(CSc1nnc(SCc2ccc(Cl)cc2)s1)N1CCN(C(=O)c2ccco2)CC1 | -33.7
CCCCn1c(SCC(=O)NCc2ccco2)nc2c(sc3ccccc32)c1=O | -16.8
COc1ccccc1CNC(=O)CCC(=O)n1ncc2cc(C)ccc21 | 0.647
NS(=O)(=O)c1ccc(CCNS(=O)(=O)c2cccc(C(=O)O)c2)cc1 | 15.9
FC(F)Oc1ccc(NC(=S)NCc2nc3ccccc3[nH]2)cc1 | -79.2
Cn1c(-c2cccc([N+](=O)[O-])c2)cnc1NCc1cccc(F)c1.O=C(O)C(=O)O | -54.1
O=C(CCC(=O)N1CCCc2ccccc21)N1CCN(S(=O)(=O)c2ccccc2)CC1 | -9.26
O=C(NCCc1cccc(C(F)(F)F)c1)C1CCC(=O)N(C2CC2)C1 (stereo not shown) | 3.12
O=S(=O)(NCc1ccccc1)NCc1ccccc1F | 7.69
Cc1ccccc1N(C(=O)CNC(=O)c1ccco1)C(C(=O)NC1CCCCC1)c1cccnc1 (stereo not shown) | 14.3
O=C(O)C(=O)O.O=C(c1cccc(Cl)c1)N1CCN(Cc2c[nH]c3ccccc23)CC1 | -20.4
Cc1cc(N)n(-c2ccc(C(=O)O)cc2)n1.Cl | 13.6
Cn1c(CN2CCCCC2)nc2cc(NC(=O)c3ccc(Cl)cc3)ccc21 | -59.8
CCCCNC(=S)N(C)/N=C/c1ccc2c(c1)OCO2 | -50.1
O=C(NCC1CCCO1)c1ccc2c(=O)n(CC3CCCO3)c(SCC(=O)N3CCCC3)nc2c1 (stereo not shown) | 3.95
CCCCn1c(=O)[nH]c(=O)c2c1nc(-c1ccc(-c3ccccc3)cc1)n2C | 20.2
O=C(c1ccco1)N1CCN(C(=O)c2cc(-c3ccc(F)cc3)no2)CC1 | -65.1
